# PubChem BioAssay (EPA / NIEHS)
# The source made the active and inactive calls. The calls were made as follows: active = hit-call score of the fitted dose curve at least 0.9, where 1 is the maximum; inactive = score below 0.9.
# Tests used:
# Conditions in all cases: mRNA level, 48 h; actives raise or lower the signal
# [1] = read-out: JUN Transcription Factor, JUN (gene 3725); test: LTEA_HepaRG_JUN: Life Technologies and Expression Analysis (LTEA) Assay for JUN Transcription Factor using HepaRG (AID 2283513)
# How it was run: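 Read-out is JUN transcript level by TaqMan qRT-PCR, normalized to ACTB, GAPDH and POLR2A, after 48 h chemical treatment of HepaRG cells. Concentration-response spanned eight half-log points up to 100 uM in 0.5% DMSO.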
# [2] = read-out: Lipoprotein lipase (LPL), LPL (gene 4023); test: LTEA_HepaRG_LPL: Life Technologies and Expression Analysis (LTEA) Assay for Lipoprotein lipase (LPL) using HepaRG (AID 2283515)
# How it was run: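 HepaRG, 48 h exposure, 8-pt half-log dilutions from 100 uM, 0.5% DMSO vehicle, duplicates; qRT-PCR (Fluidigm array) of LPL mRNA vs housekeeping genes; bidirectional curve fit relative to DMSO baseline.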
# [3] = read-out: MicroRNA 122 (MIR122), gene 406906; test: LTEA_HepaRG_MIR122: Life Technologies and Expression Analysis (LTEA) Assay for MicroRNA 122 (MIR122) using HepaRG (AID 2283516); also: the transcript read is the microRNA miR-122
# How it was run: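 Human liver HepaRG cultures receive test chemicals for 48 h at eight half-log concentrations from 100 uM. Expression is quantified by qRT-PCR with ACTB/GAPDH/POLR2A normalization and fitted bidirectionally against 0.5% DMSO.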
# [4] = read-out: matrix metalloproteinase-10 (MMP10), MMP10 (gene 4319); test: LTEA_HepaRG_MMP10: Life Technologies and Expression Analysis (LTEA) Assay for matrix metalloproteinase-10 (MMP10) using HepaRG (AID 2283517)
# How it was run: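 Transcript levels come from Fluidigm qRT-PCR normalized to three housekeeping genes, with curves fitted bidirectionally against 0.5% DMSO. Human HepaRG cells were dosed for 48 hours at concentrations up to 100 uM.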
# MYC, MYC (gene 4609) = test: LTEA_HepaRG_MYC: Life Technologies and Expression Analysis (LTEA) Assay for MYC using HepaRG (AID 2283518)
# How it was run: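 qRT-PCR read-out of MYC transcript (Fluidigm TaqMan, housekeeping-normalized) after 48 h chemical exposure of HepaRG cells; eight concentrations, top 100 uM, half-log steps. Bidirectional curve fitting against 0.5% DMSO vehicle baseline.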
# [5] = read-out: matrix metalloproteinase-3 (MMP3), MMP3 (gene 4314); test: LTEA_HepaRG_MMP3: Life Technologies and Expression Analysis (LTEA) Assay for matrix metalloproteinase-3 (MMP3) using HepaRG (AID 2283519)
# How it was run: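 qRT-PCR read-out of MMP3 mRNA (normalised to three housekeeping genes) in HepaRG liver cells after 48 h chemical exposure; 8-point half-log series, top 100 uM, 0.5% DMSO vehicle. Bidirectional curve fitting against DMSO baseline.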
# [6] = read-out: Paternally Expressed 10 (PEG10), PEG10 (gene 23089); test: LTEA_HepaRG_PEG10: Life Technologies and Expression Analysis (LTEA) Assay for Paternally Expressed 10 (PEG10) using HepaRG (AID 2283520);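 as to AC50: differentiated HepaRG human liver cells in serum-free induction medium with 0.5% DMSO; PEG10 transcript by qRT-PCR normalised to ACTB GAPDH and POLR2A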
# How it was run: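 Human HepaRG cultures are dosed for 48 h across an eight-point half-log series starting at 100 uM, with 0.5% DMSO as vehicle and baseline. Gain or loss of PEG10 transcript is measured by qRT-PCR and fitted in both directions.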
# [7] = read-out: Nuclear factor NF-kappa-B p105 subunit (Homo sapiens) (UniProt P19838); test: LTEA_HepaRG_NFKB1: Life Technologies and Expression Analysis (LTEA) Assay for Nuclear Factor Kappa B Subunit 1 (NFKB1) using HepaRG (AID 2283521)
# How it was run: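 HepaRG, 48 h exposure; 8-pt half-log series from 100 uM in 0.5% DMSO; duplicates. Readout: NFKB1 mRNA by qRT-PCR (Fluidigm arrays), housekeeping-normalized. Gain/loss fit vs DMSO baseline.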
# [8] = read-out: Protein phosphatase 2A (PPP2R4), PTPA (gene 5524); test: LTEA_HepaRG_PPP2R4: Life Technologies and Expression Analysis (LTEA) Assay for Protein phosphatase 2A (PPP2R4) using HepaRG (AID 2283522)
# How it was run: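 Cells were plated, cultured 48 h, switched to serum-free induction medium, then dosed for 48 h (8 points, max 100 uM, 0.5% DMSO). RNA was isolated and PPP2R4 expression measured by TaqMan qRT-PCR.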
# [9] = read-out: Phosphatase and tensin (PTEN), PTEN (gene 5728); test: LTEA_HepaRG_PTEN: Life Technologies and Expression Analysis (LTEA) Assay for Phosphatase and tensin (PTEN) using HepaRG (AID 2283523)
# How it was run: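 HepaRG, 48 h exposure, 8-pt half-log series from 100 uM top, 0.5% DMSO vehicle, duplicates. Readout: Fluidigm qRT-PCR of PTEN transcript; housekeeping normalization (ACTB, GAPDH, POLR2A). Gain or loss fitted relative to DMSO baseline.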
# [10] = read-out: solute carrier (SLC22A1), SLC22A1 (gene 6580); test: LTEA_HepaRG_SLC22A1: Life Technologies and Expression Analysis (LTEA) Assay for solute carrier (SLC22A1) using HepaRG (AID 2283524);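 as to AC50: differentiated human HepaRG liver cells in serum-free induction medium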
# How it was run: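 qRT-PCR readout (TaqMan, Fluidigm arrays) of SLC22A1 transcript, normalized to three housekeeping genes; bidirectional curve fit relative to 0.5% DMSO vehicle. Differentiated human HepaRG cells, 48 h chemical exposure, top concentration 100 uM, half-log steps, eight points.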
# [11] = read-out: Pyruvate Dehydrogenase Kinase 4 (PDK4), PDK4 (gene 5166); test: LTEA_HepaRG_PDK4: Life Technologies and Expression Analysis (LTEA) Assay for Pyruvate Dehydrogenase Kinase 4 (PDK4) using HepaRG (AID 2283525)
# How it was run: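 HepaRG (human liver line), 48 h chemical exposure, 8-pt half-log CRC top 100 uM, 0.5% DMSO vehicle, duplicates. Readout: TaqMan qRT-PCR of PDK4 mRNA, housekeeping-normalized; gain/loss fit relative to DMSO baseline.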
# [12] = read-out: NAD(P)H dehydrogenase [quinone] 1 (NQO1), NQO1 (gene 1728); test: LTEA_HepaRG_NQO1: Life Technologies and Expression Analysis (LTEA) Assay for NAD(P)H dehydrogenase [quinone] 1 (NQO1) using HepaRG (AID 2283526)
# How it was run: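 Transcript induction or suppression is quantified by qRT-PCR in human HepaRG liver cells dosed for 48 hours. Eight half-log concentrations topping at 100 uM are used, with 0.5% DMSO as vehicle and baseline.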
# [13] = read-out: Nuclear factor erythroid 2-related factor 2 (Homo sapiens) (UniProt Q16236); test: LTEA_HepaRG_NFE2L2: Life Technologies and Expression Analysis (LTEA) Assay for Nuclear factor erythroid 2-related factor 2 (NFE2L2) Transcription Factor using HepaRG (AID 2283527);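 also: TaqMan qRT-PCR transcript level normalised to ACTB GAPDH and POLR2A housekeeping genes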
# How it was run: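 HepaRG, 48 h dosing, 8-pt half-log series from 100 uM in 0.5% DMSO, duplicates. Read-out: NFE2L2 mRNA by qRT-PCR (ACTB/GAPDH/POLR2A normalization). Bidirectional curve fit vs DMSO baseline.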
# [14] = read-out: succinate dehydrogenase complex iron sulfur subunit B (SDHB), SDHB (gene 6390); test: LTEA_HepaRG_SDHB: Life Technologies and Expression Analysis (LTEA) Assay for succinate dehydrogenase complex iron sulfur subunit B (SDHB) using HepaRG (AID 2283528)
# How it was run: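 Readout is SDHB transcript level by qRT-PCR, normalised to three housekeeping genes and fitted bidirectionally against 0.5% DMSO vehicle. Human HepaRG cells were treated for 48 h at up to 100 uM.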
# [15] = read-out: Signal transducer and activator of transcription 3 (Homo sapiens) (UniProt P40763); test: LTEA_HepaRG_STAT3: Life Technologies and Expression Analysis (LTEA) Assay for Signal transducer and activator of transcription (STAT3) using HepaRG (AID 2283529)
# How it was run: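 HepaRG, 48 h exposure, 8-pt half-log series (top 100 uM), 0.5% DMSO vehicle, duplicates. Readout: STAT3 transcript by Fluidigm qRT-PCR, housekeeping-normalized; bidirectional fit vs DMSO baseline.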
# [16] = read-out: solute carrier (SLCO1B1), SLCO1B1 (gene 10599); test: LTEA_HepaRG_SLCO1B1: Life Technologies and Expression Analysis (LTEA) Assay for solute carrier (SLCO1B1) using HepaRG (AID 2283530)
# How it was run: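 SLCO1B1 transcript read by qRT-PCR (Fluidigm arrays), normalized to three housekeeping genes, after 48 h chemical exposure of HepaRG cells; bidirectional concentration-response fitting versus 0.5% DMSO baseline. Eight-point half-log series, maximum 100 uM.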
# [17] = read-out: sulfotransferase 2A1 (SULT2A1), SULT2A1 (gene 6822); test: LTEA_HepaRG_SULT2A1: Life Technologies and Expression Analysis (LTEA) Assay for sulfotransferase 2A1 (SULT2A1) using HepaRG (AID 2283531)
# How it was run: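 HepaRG, 48 h chemical exposure, 8-pt half-log curve from 100 uM in 0.5% DMSO, duplicates. Readout: TaqMan qRT-PCR of SULT2A1 mRNA, housekeeping-normalized. Bidirectional fit vs DMSO baseline.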
# [18] = read-out: Transforming Growth Factor (TGFA), TGFA (gene 7039); test: LTEA_HepaRG_TGFA: Life Technologies and Expression Analysis (LTEA) Assay for Transforming Growth Factor (TGFA) using HepaRG (AID 2283532)
# How it was run: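 qRT-PCR read-out of TGFA transcript, normalized to three housekeeping genes, fitted bidirectionally against 0.5% DMSO baseline. Human HepaRG cultures received chemicals for 48 h at eight half-log concentrations, top 100 uM.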
# [19] = read-out: Lipase C (LIPC), LIPC (gene 3990); test: LTEA_HepaRG_LIPC: Life Technologies and Expression Analysis (LTEA) Assay for Lipase C (LIPC) using HepaRG (AID 2283514)
# How it was run: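 HepaRG, 48 h exposure, 8-pt half-log series from 100 uM in 0.5% DMSO, duplicates. Readout: LIPC mRNA by Fluidigm qRT-PCR, housekeeping-normalized (ACTB/GAPDH/POLR2A). Gain or loss fitted bidirectionally against DMSO baseline.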
# Signal transducer and activator of transcription 3 (Homo sapiens), sequence (P40763 whole entry, looked up): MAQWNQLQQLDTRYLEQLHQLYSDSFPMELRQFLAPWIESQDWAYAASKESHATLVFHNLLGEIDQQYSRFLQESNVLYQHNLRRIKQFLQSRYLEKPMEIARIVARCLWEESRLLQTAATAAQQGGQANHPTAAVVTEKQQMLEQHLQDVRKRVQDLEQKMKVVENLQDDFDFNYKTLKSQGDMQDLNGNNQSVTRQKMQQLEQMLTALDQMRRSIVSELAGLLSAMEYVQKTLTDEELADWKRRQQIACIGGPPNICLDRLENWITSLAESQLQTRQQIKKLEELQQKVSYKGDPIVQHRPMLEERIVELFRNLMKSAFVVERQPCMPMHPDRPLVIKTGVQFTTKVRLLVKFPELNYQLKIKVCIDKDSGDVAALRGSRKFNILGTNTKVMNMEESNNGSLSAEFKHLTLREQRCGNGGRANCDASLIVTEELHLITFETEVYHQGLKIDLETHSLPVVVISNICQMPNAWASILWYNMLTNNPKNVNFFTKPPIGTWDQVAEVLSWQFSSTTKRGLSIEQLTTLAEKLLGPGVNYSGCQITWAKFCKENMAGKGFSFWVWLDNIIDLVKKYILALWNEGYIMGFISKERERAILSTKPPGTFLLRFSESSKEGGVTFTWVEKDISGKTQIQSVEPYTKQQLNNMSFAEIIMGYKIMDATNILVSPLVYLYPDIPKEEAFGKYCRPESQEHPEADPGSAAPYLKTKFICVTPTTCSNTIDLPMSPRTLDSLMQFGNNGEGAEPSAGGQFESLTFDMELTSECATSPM
# Nuclear factor erythroid 2-related factor 2 (Homo sapiens), sequence (Q16236 whole entry, looked up): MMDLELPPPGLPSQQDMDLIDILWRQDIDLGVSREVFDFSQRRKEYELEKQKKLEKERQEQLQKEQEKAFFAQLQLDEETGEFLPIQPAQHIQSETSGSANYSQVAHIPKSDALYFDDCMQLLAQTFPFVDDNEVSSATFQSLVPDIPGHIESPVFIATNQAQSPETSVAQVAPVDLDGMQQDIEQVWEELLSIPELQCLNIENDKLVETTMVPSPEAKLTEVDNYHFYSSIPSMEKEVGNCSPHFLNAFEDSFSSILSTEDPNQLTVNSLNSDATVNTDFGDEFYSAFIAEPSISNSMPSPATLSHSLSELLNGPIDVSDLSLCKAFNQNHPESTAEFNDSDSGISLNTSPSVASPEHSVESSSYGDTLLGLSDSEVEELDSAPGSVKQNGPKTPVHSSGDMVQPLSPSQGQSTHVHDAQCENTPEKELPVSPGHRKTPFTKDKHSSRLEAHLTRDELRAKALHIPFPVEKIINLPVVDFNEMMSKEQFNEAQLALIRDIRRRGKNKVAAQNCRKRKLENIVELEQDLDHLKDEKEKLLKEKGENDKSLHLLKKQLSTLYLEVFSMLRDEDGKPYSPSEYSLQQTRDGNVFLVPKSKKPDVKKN
# Nuclear factor NF-kappa-B p105 subunit (Homo sapiens), sequence (P19838 whole entry, looked up): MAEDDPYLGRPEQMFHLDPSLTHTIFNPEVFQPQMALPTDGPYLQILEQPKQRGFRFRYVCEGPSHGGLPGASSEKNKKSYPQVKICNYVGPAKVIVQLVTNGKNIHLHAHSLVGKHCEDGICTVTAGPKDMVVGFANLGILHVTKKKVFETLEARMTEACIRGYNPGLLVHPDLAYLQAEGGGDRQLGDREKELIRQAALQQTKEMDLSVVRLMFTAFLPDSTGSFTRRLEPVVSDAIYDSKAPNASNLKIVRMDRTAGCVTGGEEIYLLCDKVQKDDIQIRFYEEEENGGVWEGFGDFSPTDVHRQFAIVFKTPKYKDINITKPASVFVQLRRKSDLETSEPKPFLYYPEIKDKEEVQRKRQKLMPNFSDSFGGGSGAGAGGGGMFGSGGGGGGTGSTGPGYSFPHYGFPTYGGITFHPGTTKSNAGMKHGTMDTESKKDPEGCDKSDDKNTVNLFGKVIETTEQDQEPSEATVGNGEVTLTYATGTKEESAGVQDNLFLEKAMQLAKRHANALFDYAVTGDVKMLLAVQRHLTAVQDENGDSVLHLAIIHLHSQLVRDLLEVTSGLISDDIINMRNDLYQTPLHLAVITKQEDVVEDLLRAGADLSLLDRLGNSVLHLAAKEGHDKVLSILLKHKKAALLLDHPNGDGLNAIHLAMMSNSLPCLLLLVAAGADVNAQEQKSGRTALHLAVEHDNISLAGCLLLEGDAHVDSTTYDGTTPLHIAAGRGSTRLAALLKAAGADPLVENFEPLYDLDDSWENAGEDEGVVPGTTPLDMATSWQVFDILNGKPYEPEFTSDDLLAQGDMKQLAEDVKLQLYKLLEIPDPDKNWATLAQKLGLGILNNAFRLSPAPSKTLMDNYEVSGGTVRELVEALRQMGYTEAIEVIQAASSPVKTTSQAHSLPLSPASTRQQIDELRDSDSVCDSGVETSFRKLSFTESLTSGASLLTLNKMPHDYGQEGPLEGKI
smiles,measurement,setting,value
CCCN(C1CCN(C(=O)C2CCNCC2)CC1)[C@@H]1CCc2ccc(OC)cc2C1,outcome,[1],inactive
same,outcome,[2],inactive
same,AC50,[3],80 µM (active)
same,outcome,[4],inactive
same,AC50,"MYC, MYC (gene 4609)",89.5 µM (active)
same,outcome,[5],inactive
same,AC50,[6],60.2 µM (active)
same,AC50,[7],0.304 µM (active)
same,outcome,[8],inactive
same,outcome,[9],inactive
same,AC50,[10],83 µM (active)
same,outcome,[11],inactive
same,outcome,[12],inactive
same,outcome,[13],inactive
same,outcome,[14],inactive
same,AC50,[15],0.256 µM (active)
same,AC50,[16],79.4 µM (active)
same,AC50,[17],83.5 µM (active)
same,outcome,[18],inactive
O=C1OC(=O)C2C3C=CC(C3)C12 (stereo not drawn),outcome,[1],inactive
same,outcome,[19],inactive
same,outcome,[2],inactive
same,outcome,[3],inactive
same,outcome,[4],inactive
same,outcome,"MYC, MYC (gene 4609)",inactive
same,outcome,[5],inactive
same,outcome,[6],inactive
same,outcome,[8],inactive
same,outcome,[9],inactive
same,outcome,[10],inactive
same,outcome,[11],inactive
same,outcome,[12],inactive
same,outcome,[13],inactive
same,outcome,[14],inactive
same,outcome,[15],inactive
same,outcome,[16],inactive
same,outcome,[17],inactive
same,outcome,[18],inactive
On1ccccc1=S,outcome,[1],inactive
same,outcome,[2],inactive
same,outcome,[3],inactive
same,outcome,[4],inactive
same,outcome,"MYC, MYC (gene 4609)",inactive
same,outcome,[5],inactive
same,outcome,[6],inactive
same,outcome,[8],inactive
same,outcome,[9],inactive
same,outcome,[10],inactive
same,outcome,[11],inactive
same,outcome,[12],inactive
same,outcome,[13],inactive
same,outcome,[14],inactive
same,outcome,[15],inactive
same,outcome,[16],inactive
same,outcome,[17],inactive
same,outcome,[18],inactive
Cc1ccc(O)cc1,outcome,[1],inactive
same,outcome,[19],inactive
same,outcome,[2],inactive
same,outcome,[3],inactive
same,outcome,[4],inactive
same,outcome,"MYC, MYC (gene 4609)",inactive
same,outcome,[5],inactive
same,outcome,[6],inactive
same,outcome,[8],inactive
same,outcome,[9],inactive
same,outcome,[10],inactive
same,outcome,[11],inactive
same,outcome,[12],inactive
same,outcome,[13],inactive
same,outcome,[14],inactive
same,outcome,[15],inactive
same,outcome,[16],inactive
same,outcome,[17],inactive
same,outcome,[18],inactive
CCNc1ccccc1,outcome,[1],inactive
same,outcome,[19],inactive
same,outcome,[2],inactive
same,outcome,[3],inactive
same,outcome,[4],inactive
same,outcome,"MYC, MYC (gene 4609)",inactive
same,outcome,[5],inactive
same,outcome,[6],inactive
same,outcome,[8],inactive
same,outcome,[9],inactive
same,outcome,[10],inactive
same,outcome,[11],inactive
same,outcome,[12],inactive
same,outcome,[13],inactive
same,outcome,[14],inactive
same,outcome,[15],inactive
same,outcome,[16],inactive
same,outcome,[17],inactive
same,outcome,[18],inactive
O=C(O)CC(O)C(=O)O (stereo not drawn),outcome,[1],inactive
same,outcome,[19],inactive
same,outcome,[2],inactive
same,outcome,[3],inactive
same,outcome,[4],inactive
same,outcome,"MYC, MYC (gene 4609)",inactive
same,outcome,[5],inactive
same,outcome,[6],inactive
same,outcome,[8],inactive
same,outcome,[9],inactive
same,outcome,[10],inactive
same,outcome,[11],inactive
same,outcome,[12],inactive
same,outcome,[13],inactive
same,outcome,[14],inactive
same,outcome,[15],inactive
same,outcome,[16],inactive
same,outcome,[17],inactive
same,outcome,[18],inactive
